Screening data (PubChem)
Rows were chosen to be rich in hits. Some 11% of all compounds tested hit in one or more screens of this group.
JMJD2A Tudor: JMJD2A Tudor domain (human) inhibition | O75164 | AlphaScreen JMJD2A-Tudor / H3K4me3 peptide binding | Potency, µM (titrated, usually from 114 µM), for inactives: at the top dose activity change, negative = inhibition, actives largely listed as inhibitors | 4.4% of 390,000 active | AID 504339; also: potency is read from the fitted curve at half-maximal effect; % is scaled to controls: 0 for no effect and ±100 for the full control effect; nearly all actives have a fitted effect of over 50% in size
HP1b binding inh: HP1-beta chromodomain-methylated histone interaction inhibition. P83916. AlphaScreen HP1-beta / biotin-H3K9me3 peptide binding. Potency, µM (top dose mostly 114 µM), inactives show top-dose activity change, negative = inhibition, usual class: inhibitors. 0.56% of 390,000 active; also: potency is read from the fitted curve at half-maximal effect; nearly all actives have a fitted effect of over 70% in size
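AlphaScreen: HP1-beta (50 nM) preformed 30 min with biotin-H3(1-18)K9me3 peptide (50 nM) in PBS pH 7.4, 0.01% Tween-20. Compound added for 30 min at RT, then streptavidin donor/nickel chelate acceptor beads (10 ug/mL) for 30 min.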
BAZ2B block: inhibitors of human BAZ2B bromodomain. Potency, µM (doses to about 114 µM), inactives show top-dose activity change, negative = inhibition, actives largely listed as inhibitors. 4.4% of 360,000 active. AlphaScreen BAZ2B-H3K14Ac peptide displacement. Q9UIF8; also: potency is read from the fitted curve at half-maximal effect; % is scaled to controls: 0 for no effect and ±100 for the full control effect; nearly all actives have a fitted effect of over 60% in size
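BAZ2B 50 nM plus b-H3(5-23)K14Ac 50 nM, PBS pH 7.4/0.01% Tween-20, 30 min RT; compound added (max 110 uM), 30 min RT; streptavidin donor/Ni-chelate acceptor beads 10 ug/mL final, 20 min dark; AlphaScreen read.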
PI5P4Ka inh: inhibitors of human PI5P4K alpha. P48426. PI5P4Kalpha enzyme, ADP-Glo luminescence, 60 min; hits give low values. max response, %. 1.2% of 330,000 active. AID 652105; active = max response of -50% or lower; inconclusive = between -30% and -50%; inactive = -30% or higher; also: value at the top dose of about 77 µM; % is scaled to controls: 0 for no effect and ±100 for the full control effect
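ADP-Glo luminescence end-point after a 60 min room-temperature kinase reaction. PI5P4Kalpha and substrate in HEPES pH 7.4 buffer with EGTA, 0.1% CHAPS and 5% DMSO; ATP at 5 microM final.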
L3MBTL1 block: inhibitors of human L3MBTL1; Q9Y468; AlphaScreen L3MBTL1–H3K9me1 peptide binding; Potency, µM (highest dose often 57.1 µM), for inactives: at the highest dose activity, negative = inhibition, hits mostly inhibitors; 0.66% of 230,000 active; AID 485360; also: potency is read from the fitted curve at half-maximal effect; % is scaled to controls: 0 for no effect and ±100 for the full control effect; nearly all actives have a fitted effect of over 60% in size
Target sequence (Q9Y468 whole entry, looked up): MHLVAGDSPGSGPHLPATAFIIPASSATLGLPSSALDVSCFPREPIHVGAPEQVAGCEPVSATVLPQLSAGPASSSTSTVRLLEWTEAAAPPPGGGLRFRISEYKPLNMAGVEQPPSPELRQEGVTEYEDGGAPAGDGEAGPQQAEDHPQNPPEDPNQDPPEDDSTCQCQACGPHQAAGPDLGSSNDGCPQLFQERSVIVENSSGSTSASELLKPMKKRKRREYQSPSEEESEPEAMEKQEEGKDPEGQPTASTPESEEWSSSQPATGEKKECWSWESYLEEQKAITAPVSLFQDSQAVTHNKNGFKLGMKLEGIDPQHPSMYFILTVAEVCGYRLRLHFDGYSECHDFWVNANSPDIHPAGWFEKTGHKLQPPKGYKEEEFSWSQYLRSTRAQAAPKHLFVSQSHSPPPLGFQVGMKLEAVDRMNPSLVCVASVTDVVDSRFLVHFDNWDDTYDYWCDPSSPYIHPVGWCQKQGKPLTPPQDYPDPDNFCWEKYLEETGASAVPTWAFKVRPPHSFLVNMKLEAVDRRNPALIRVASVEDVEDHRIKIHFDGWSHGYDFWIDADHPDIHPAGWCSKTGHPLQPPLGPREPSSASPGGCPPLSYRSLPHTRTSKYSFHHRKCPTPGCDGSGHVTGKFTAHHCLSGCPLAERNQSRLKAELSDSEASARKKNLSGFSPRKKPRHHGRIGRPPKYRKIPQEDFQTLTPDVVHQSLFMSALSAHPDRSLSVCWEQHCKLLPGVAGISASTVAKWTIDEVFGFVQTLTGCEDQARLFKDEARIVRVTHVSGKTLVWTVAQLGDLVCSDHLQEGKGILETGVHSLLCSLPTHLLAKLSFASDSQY
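First, the protein-peptide complex forms for 30 min at room temperature (L3MBTL1 50 nM, biotinylated H3K9me1 peptide 75 nM). Next, compounds are pin-transferred and incubated 30 min. Finally, AlphaScreen beads are added and read after 30 min.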
G9a inh: G9a (human) methyltransferase inhibition | Q96KQ7 | G9a H3K9 monomethylation, AlphaScreen, 2 h | Potency, µM (series often up to 102 µM), without a hit: at the highest dose activity, negative = inhibition, hits mostly inhibitors | 8.8% of 350,000 active | AID 504332; also: potency is read from the fitted curve at half-maximal effect; % is scaled to controls: 0 for no effect and ±100 for the full control effect; nearly all actives have a fitted effect of over 75% in size
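Chemiluminescent proximity detection of H3K9 monomethylation, read after 10 min bead incubation in the dark. Reaction: 20 nM G9a, 500 nM biotin-H3K9 peptide, 20 uM SAM cofactor, 2 h, room temperature, following 15 min enzyme-compound preincubation.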
An asterisk follows results filed as active; ! = not confirmed by another sample; [ ] = dose if it differs, or a comment. Unless noted, calls follow the shape of the dose curve; as a rule, active = well fitted inhibition curve with a large enough effect; inconclusive = small, poorly fitted or top-dose-only effect; inactive = no such curve, though single readings can be large or run the other way.

Screening CC(Sc1ccc([N+](=O)[O-])cn1)C(=O)Nc1nccs1 (stereo unspecified) returned JMJD2A Tudor -20%, HP1b binding inh 19%, BAZ2B block -28%, PI5P4Ka inh inconclusive and G9a inh 7.9µM*.
For O=S(=O)(c1ccccc1Cl)N1CCN(c2nc(-c3cccs3)nc3ccccc23)CC1 the results were JMJD2A Tudor -2% and HP1b binding inh 46%.
COc1cccc(Cn2c(=O)n(Cc3ccccc3)c(=O)c3c2c2cc(OC)ccc2n3C)c1 was read as JMJD2A Tudor 8%, HP1b binding inh 26%, BAZ2B block -5% and G9a inh -1%[59 µM].
COc1cc(OC)cc(C(=O)NC(=S)NCc2ccco2)c1 was read as JMJD2A Tudor -34%, HP1b binding inh 0%, BAZ2B block -7%, L3MBTL1 block 5% and G9a inh 45µM*.
Screening NCCCNCCCCNCCCN returned JMJD2A Tudor -20%, HP1b binding inh 13%, PI5P4Ka inh 4, L3MBTL1 block 6% and G9a inh 13µM*!.
CCN(c1ccccc1)S(=O)(=O)c1ccc2[nH]cc(C(=O)NCc3ccc(C)cc3)c(=O)c2c1 was read as JMJD2A Tudor 56µM*, HP1b binding inh 13%, BAZ2B block -12% and G9a inh -14%[59 µM].
`CC(NC(=O)CN(C)S(=O)(=O)c1ccc2c(c1)c(=O)n(C)c(=O)n2C)c1ccccc1` (stereo unspecified) gave JMJD2A Tudor 2%, HP1b binding inh 33%, BAZ2B block -2%, PI5P4Ka inh 0 and G9a inh 9%[59 µM].
For CCNc1ncc2nc(-c3cc(F)cc(F)c3)c(=O)n(C)c2n1 the results were G9a inh 11%[0.501 µM].
`O=C(/C=C/c1ccccc1)Nc1nc2n(n1)C(c1ccc(Cl)cc1)C=C(c1ccccc1)N2` (stereo unspecified) gave JMJD2A Tudor -5%, HP1b binding inh 20%, BAZ2B block 4% and G9a inh inconclusive.
For CCOc1ccc(NC(=O)c2nnn(-c3ccc(F)c(Cl)c3)c2C)cc1 the results were JMJD2A Tudor -15%, HP1b binding inh 4%, BAZ2B block -25% and G9a inh -25%[59 µM].
`O=C(c1ccc(F)cc1)n1nc(-c2cccnc2)nc1NCc1ccc(F)cc1` gave JMJD2A Tudor 1%, HP1b binding inh 60%, BAZ2B block 5% and G9a inh -3%[59 µM].
`COc1cc2c(cc1OC)CN(c1ccc(F)cc1[N+](=O)[O-])CC2` gave JMJD2A Tudor 50µM*, HP1b binding inh inconclusive, BAZ2B block 40µM*, PI5P4Ka inh 5 and G9a inh 35µM*.
CS(=O)(=O)N1CCc2cc(C(=O)Nc3ccc(S(N)(=O)=O)cc3)ccc21 was read as JMJD2A Tudor -13%, HP1b binding inh 22%, BAZ2B block 0% and G9a inh 9%[59 µM].
Screening CC1CCN(C(=S)NC(=O)c2cccc([N+](=O)[O-])c2)CC1 returned JMJD2A Tudor -28%, HP1b binding inh 24%, BAZ2B block -25%, PI5P4Ka inh -6 and G9a inh 71µM*.
Screening O=c1/c(=C\c2cccc(O)c2)sc2nc(-c3ccccc3)c(-c3ccccc3)n12 returned JMJD2A Tudor -27%, HP1b binding inh 2%, BAZ2B block 5.6µM*, PI5P4Ka inh 0 and G9a inh inconclusive.
Screening C#CCOCCOCCOCCNc1nc(N2CCN(C(=O)[C@H]([C@@H](C)CC)n3cc([C@@H](N)CO)nn3)CC2)nc(N2CCN(C(=O)[C@H](CCCCN)n3cc([C@@H](N)C(C)CC)nn3)CC2)n1 (stereo partly specified) returned JMJD2A Tudor 50µM*, HP1b binding inh 39%, BAZ2B block 50µM*, PI5P4Ka inh 5, L3MBTL1 block -18% and G9a inh 12%[12.7 µM].
For Cc1ccc(-c2ccc(NC(=O)C3C4C=CC(C4)C3C(=O)O)cc2)o1 (stereo unspecified) the results were JMJD2A Tudor -32%, HP1b binding inh 14%, BAZ2B block inconclusive and G9a inh 16µM*.
`CCOC(=O)c1c(NC(=O)c2cc(CC(C)C)on2)sc(C(C)=O)c1C` gave JMJD2A Tudor 5%, HP1b binding inh 0%, BAZ2B block -5%, PI5P4Ka inh -12, L3MBTL1 block 2% and G9a inh 7.9µM*.
`CCOC(=O)c1c(N)sc2c1C1CCN2CC1` gave JMJD2A Tudor -32%, HP1b binding inh -3%, BAZ2B block -39%, PI5P4Ka inh -9, L3MBTL1 block 4% and G9a inh 79µM*.
For C/C(=N\Nc1nc2ccccc2s1)c1ccc(Br)s1 the results were JMJD2A Tudor inconclusive, HP1b binding inh -11%, BAZ2B block inconclusive, PI5P4Ka inh 49, L3MBTL1 block -2% and G9a inh 35µM*.
For O=C1CC(c2ccc(Cl)cc2)n2nc(N3C(=O)c4ccccc4C3=O)nc2N1 (stereo unspecified) the results were JMJD2A Tudor inconclusive, HP1b binding inh 25%, BAZ2B block 79µM*, PI5P4Ka inh 6, L3MBTL1 block -6% and G9a inh -33%[59 µM].
Screening COc1ccc(NS(=O)(=O)c2ccc(C)c(C(=O)NC3CCN(Cc4ccccc4)CC3)c2)cc1 returned JMJD2A Tudor -22%, HP1b binding inh -1%, BAZ2B block -20%, PI5P4Ka inh 1 and G9a inh -18%.
`COc1cccc(CNCCc2c[nH]c3ccccc23)c1OCc1ccccc1` gave JMJD2A Tudor inconclusive, HP1b binding inh -21%, BAZ2B block inconclusive, PI5P4Ka inh 3, L3MBTL1 block -13% and G9a inh -4%[59 µM].
For CC(=O)Nc1ccc(Nc2nc(C)nc3c2oc2ccccc23)cc1 the results were JMJD2A Tudor -13%[57.1 µM], HP1b binding inh 57%, BAZ2B block -4%, PI5P4Ka inh 1 and G9a inh -4%[12.7 µM].
CC(C)(C)OC(=O)NCCCCC1=CC2=CC(=O)C(C)(O)C(=O)C2=CO1 (stereo unspecified) was read as JMJD2A Tudor inconclusive, HP1b binding inh 2% and PI5P4Ka inh -80*.
Screening c1ccc(-c2cn(C[C@H]3CC[C@@H]([C@@H]4CC[C@H](Cn5cc(-c6ccccc6)nn5)O4)O3)nn2)cc1 returned JMJD2A Tudor -20%, HP1b binding inh 70%, BAZ2B block -3%, PI5P4Ka inh 2, L3MBTL1 block 4% and G9a inh 17%.
